# Data from PubChem BioAssay AID1825 (The Scripps Research Institute Molecular Screening Center, 2009).
# Among all 290,000 compounds or so, about 2,300 (0.79%) were called active. This is one part of a sample in which actives are shown more often than they occur. A number with no mark means an inactive call. Cut-off read from the data, not from the text of the source: active = inhibition above about 22%; inactive = the rest.
# Experiment: cytotoxicity in IEC-6 intestinal epithelial cells, primary screen, cytotoxicity control for KLF5 inhibitor project, cell-based, luminescence (AID 1825);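 note: 0% = plate median of test compound wells and 100% = cytotoxic reference compound wells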
# Details: IEC-6 cytotoxicity, luminescence viability; at 5 µM; hits give high values
row,SMILES,inhibition
1,Fc1ccc2[nH]c3c(N4CCN(Cc5ccc6c(c5)OCO6)CC4)ncnc3c2c1,19.7%
2,Cc1ccc(-n2ncc3c2CCCC3NC(=O)c2cnccn2)cc1C (configuration not stated),3.7%
3,Cc1cccc(N2C(=O)c3cccnc3C2=O)c1,3.1%
4,Cc1ccc(Oc2ccc3c(c2)C(=O)N(c2cccc4cccnc24)C3=O)cc1,25.8% (active)
5,CC(NC(=O)Cn1cc(C(F)(F)F)cc(Cl)c1=O)c1ccccc1 (configuration not stated),4.4%
6,N#CCc1ccc(NC(=O)c2ccccc2C(=O)Nc2ccc(CC#N)cc2)cc1,-5.3%
7,O=C(NNc1ccccn1)c1ccc(Cl)nc1,-4.7%
8,COc1ccc(CNS(=O)(=O)c2ccc(-c3cnc(C4CC4)o3)cc2)cc1,-1.9%
9,CCN(Cc1nc2ccccc2c(=O)[nH]1)Cc1cc(=O)oc2cc(C)c(C)cc12,2%
10,CCOc1ccc(Cn2nnc(C(=O)NCc3ccccc3)c2N)cc1,4.7%
11,CCC(=C/c1sc2ccc3ccccc3c2[n+]1C)/C=C1\Sc2ccc3ccccc3c2N1C,32.2% (active)
12,CN1CCC(CN)(N2CCN(c3ccccc3)CC2)CC1,-4.9%
13,CCC(Cc1ccccc1)NS(=O)(=O)c1ccc2c(c1)NC(=O)CS2 (configuration not stated),2.9%
14,COc1ccccc1/C=N\Nc1cc(C)nc(-n2nc(C)cc2C)n1,-10.1%
15,CCCc1cc(=O)oc2c(C)c(OCC(=O)NCc3ccccn3)ccc12,-5.9%
16,CCOC(=O)CSC1=C(C#N)C(c2sccc2C)CC(=O)N1 (configuration not stated),81.1% (active)
17,CN(NC(=O)c1ccccc1F)c1nc(C(F)(F)F)nc2ccccc12,83.3% (active)
18,Cc1cccc(C(=O)N2CCN(S(=O)(=O)N3CCCCC3)CC2)c1,-0.2%
19,Cc1cc(C)c(S(=O)(=O)c2cc(F)ccc2C)c(=O)[nH]1,-1.4%
20,CCCCCCn1cc(C(=O)O)c(=O)c2cc(F)c(N3CCCCC3)cc21,2.5%
21,Cc1cccc(NC(=S)NC(=O)c2ccc(Br)o2)c1,1.6%

row,SMILES,inhibition
1,C/C(=N\NC(=O)c1ccccc1F)c1ccccn1,29.2% (active)
2,COCCn1c(SCC(=O)Nc2nc(C)cs2)nnc1C(C)C,1.6%
3,COc1ccccc1-c1nc(C#N)c(N2CCC(C(N)=O)CC2)o1,0.7%
4,CSc1ccccc1OCc1cc(C(=O)N2C[C@H]3CC[C@H]2C3)no1,1.9%
5,CCn1ccnc1CN(C)C(=O)c1cc(COc2ccc(-n3cncn3)cc2)on1,-7.1%
6,O=C1C(=O)N(CC2COc3ccccc3O2)c2ccccc21 (configuration not stated),65.8% (active)
7,COc1cc(Br)c(-c2sc(Nc3ccccc3)n[n+]2-c2ccccc2)cc1OC,-5.7%
8,S=C(Nc1ccc(Br)cc1)NC1CCN(Cc2ccccc2)CC1,11.3%
9,Cc1cc(Nc2ccc(Cl)cc2)nc(N2CCOCC2)n1,11.5%
10,COc1cccc(-c2cc(C(=O)N3CCN(c4ccccc4OC)CC3)no2)c1,12.1%
11,COc1ccc(C(=O)Nc2cc(C)c(NC(=O)c3ccccc3OC)cn2)cc1,-2.8%
12,Cc1cc2c(cc1S(=O)(=O)CCC(=O)NCc1ccccc1)OCC(=O)N2,11%
13,O=C(Nc1ccc(Br)cn1)c1ccc([N+](=O)[O-])o1,16.7%
14,Cc1ccc(-c2csc(NNC(=O)c3ccccc3)n2)cc1,-1.4%
15,COCCOC(=O)c1[nH]c2c(c1C)C(=O)CC(c1ccc(OC)cc1)C2 (configuration not stated),2.6%
16,C=CCc1ccccc1OCC(=O)N/N=C/c1ccccc1OCC,1.4%
17,NS(=O)(=O)c1ccccc1NC(=O)c1c(O)c2ccccc2[nH]c1=O,-0.5%
18,COc1ccccc1N1CCN(S(=O)(=O)c2ccc3c(c2)NC(=O)CS3)CC1,2.9%
19,COc1ccc(C)cc1-n1nnnc1SCc1nc2ccccc2c(=O)[nH]1,3.2%
20,CC(C)c1ccc(Cc2nnc(NCCCO)[nH]c2=O)cc1,3.6%
21,N#C/C=C/N1CCN(Cc2ccc3c(c2)OCO3)CC1,-5.9%

row,SMILES,inhibition
1,CC(=O)NCCc1ccc(S(=O)(=O)Nc2ccc(C)c(S(=O)(=O)N3CCOCC3)c2)cc1,2.5%
2,Cc1ccc(NS(=O)(=O)c2ccc(C(C)(C)C)cc2)cn1,-0.9%
3,Cn1nccc1C(=O)NC1CCCc2c1cnn2-c1ccccc1F (configuration not stated),25.7% (active)
4,Cc1cccnc1NC(=O)c1cccc(S(=O)(=O)N2CCN(c3ccc(F)cc3)CC2)c1,2.3%
5,Cc1cc(C(=O)NC2CC(C)(C)Cc3c2cnn3-c2ccccc2)n[nH]1 (configuration not stated),7.1%
6,COc1ccc(Nc2ncc(C(=O)N3CCN(c4ccccc4OC)CC3)c3ccccc23)cc1,11.7%
7,Cc1ccc(-c2cc(C(=O)NCC3CCCO3)c3ccccc3n2)o1 (configuration not stated),-6%
8,CC(=O)NCCNC(=O)c1cc(-c2cccc3ccccc23)nc2ccccc12,4.3%
9,COc1ccc(/C=C(\C#N)c2c[nH]c3ccccc23)cc1,86.1% (active)
10,CC[n+]1cc(C)ccc1/C=C/c1ccc(N(C)C)cc1,38.6% (active)
11,CSc1nnc(NC(=O)c2nc(S(=O)(=O)Cc3ccc(C)cc3)ncc2Cl)s1,55% (active)
12,Cc1nn2c(NCCN(C)C)c3c(nc2c1-c1ccccc1)CCC3,25% (active)
13,CCOc1ccccc1NC(=O)Cn1nnc(C(=O)NCc2cccs2)c1N,84.2% (active)
14,CN(C(=O)CN1C(=O)S/C(=C\c2ccccc2F)C1=O)C1CCS(=O)(=O)C1 (configuration not stated),-4.8%
15,O=C(N/N=C/c1c[nH]c2ccccc12)c1cc2ccccc2o1,12.6%
16,O=C(NCCCN1CCOCC1)c1cc(-c2cccc(O)c2)on1,-0.6%
17,CCOC(=O)C1=C(N)N2C(=O)C(C)SC2=C(C(=O)OCC)C1c1cc(OC)c(OC)c(OC)c1 (configuration not stated),25.5% (active)
18,CSCc1nnc(NC(=O)c2ccc(S(=O)(=O)N3CCCCC3C)cc2)o1 (configuration not stated),-0.9%
19,COC1=C(N2CCOCC2)C(=O)c2ccccc2C1=O,-1.6%
20,COc1ccc(C(=O)NN(C)c2nc(-c3ccccc3)cc(C)c2S(C)(=O)=O)cc1,1%
